SMILES strings stand for the structures. Inconclusive results are not listed. Calls of active or inactive are those of the source. The call rests on the fitted dose curve.
On the % scale 0 is the no-effect control and ±100 the full control effect; potency means the concentration at half of the fitted maximal effect.

This test can be described thus: qHTS assay to identify small molecule agonists of the NFkB signaling pathway - cell viability counter screen (AID 1159515). Further: nearly all actives have a fitted effect of over 55% in size. Conditions: NFkB-bla ME-180 viability, CellTiter-Glo luminescence, 5 h; series mostly up to 61 µM; activity, negative = cytotoxic: at the top concentration. From the text: National Center for Advancing Translational Sciences [NCATS]
NIH Chemical Genomics Center [NCGC]
U.S. Environmental Protection Agency [EPA]
National Institutes of Environmental Health Sciences [NIEHS]
National Toxicology Program [NTP]
U.S. Food and Drug Administration [FDA]
Transcription factors and their stimulated target gene expression play pivotal roles across many cellular processes including responses to environmental stimuli. Proper regulation of associated pathways is critical to maintain cell health and function. Constitutive activation of transcription factor pathways has been implicated in tumors as it may block cellular functions such as apoptosis and lead to invasion and metastasis. One important transcription factor that stimulates gene expression in response to cytokines, UV radiation, and other stimuli is nuclear factor-kappa B (NFkB). To measure activation of the NFkB pathway, the CellSensor NFkB-bla ME-180 cell line (Life Technologies, Carlsbad, CA) that stably expresses beta-lactamase reporter gene under the regulation of a NF-kB response element was used. This assay allows measurement of the NFkB pathway activity induced by compounds in a ME-180 cell line. This system quantitates NF-kB activity using a FRET-based assay system where beta-lactamase expression disrupts FRET, allowing for fluorescent measurement of activity. This cell line has been used to screen the Tox21 10K compound library and to identify compounds that induce the NFkB pathway activity. The cytotoxicity of the Tox21 compound library against the NFkB-bla ME-180 cell line was tested in parallel by measuring cell viability using the CellTiter-Glo assay in the same wells.
Tox21 Assay Protocol Summary:
NFkB-bla ME-180 cells were dispensed at 2,000 cells/6 uL of assay medium per well into black wall/clear-bottom 1536-well plates using a Multidrop Combi (ThermoFisher Scientific, Waltham, MA) dispenser. After the assay plates were incubated at 37 C and 5% CO2 for an overnight, 23 nL of compounds dissolved in DMSO, positive controls or DMSO only was transferred to the assay plate by a Pintool station (Kalypsys, San Diego, CA). The assay plates were incubated at 37 C and 5% CO2 for 5 hr. One uL of LiveBLAzer B/G FRET substrate (Life Technologies) was added using a Flying Reagent Dispenser (Aurora Discovery, San Diego, CA) and the plates were incubated at room temperature for 1.5 hr. Fluorescence intensity (405 nm excitation, 460 nm and 530 nm emissions) was measured using an Envision plate reader (PerkinElmer, Shelton, CT). For cytotoxicity, 3 ul/well of CellTiter-Glo reagent was added into the assay plates using an FRD. After 30 min incubation at room temperature, the luminescence intensity was measured using a ViewLux plate reader (PerkinElmer).
(qHTS replaces the single test concentration by a dilution series.)
In the case of `CCCCC(CC)COC(=O)c1ccccc1C(=O)OCC(CC)CCCC` (stereo not given), the “activity, negative = cytotoxic” value is 1.39% (inactive).
The same measure, in the same setting: then `Nc1ccc(Cl)cc1C(=O)c1ccccc1F`, with -13.8% (inactive); and `CCCCON=O`, with 6.04% [at 78.8 µM] (inactive); and `CSC(C)(C)/C=N/O`, with 3.73% (inactive).
Turning to `CC(Cl)CCl` (stereo not given), the “activity, negative = cytotoxic” value is 9.44% (inactive).
As for `O=C(NC(=O)c1ccccc1Cl)Nc1ccc(OC(F)(F)F)cc1`, the “activity, negative = cytotoxic” value is 6.66% (inactive).
With `COP(=O)(OC)Oc1ccc([N+](=O)[O-])cc1`, the “activity, negative = cytotoxic” value was 11.5% (inactive).
On to `CCC(C)c1cccc(C(C)CC)c1O` (stereo not given), for which the “activity, negative = cytotoxic” value was -25.2% (inactive).
Consider `CO/N=C(\C(=O)OC)c1ccccc1CO/N=C(\C)c1cccc(C(F)(F)F)c1`, for which the “activity, negative = cytotoxic” value was -17.6% (inactive).
On to `CCCCN(CCCC)C(=S)[S-].CCCCN(CCCC)C(=S)[S-].[Ni+2]`, for which the “activity, negative = cytotoxic” value is -0.481% (inactive).
Regarding `CC(C)[C@@H](Nc1ccc(C(F)(F)F)cc1Cl)C(=O)OC(C#N)c1cccc(Oc2ccccc2)c1` (stereo not given in full), the “activity, negative = cytotoxic” value was -8.2% (inactive).
In the case of `S=C=NCCc1ccccc1`, the “activity, negative = cytotoxic” value is -6.89% (inactive).
As to `O=C(N[C@@H]1N=C(c2ccccc2F)c2cccc3c2N(CC3)C1=O)c1cc2ccccc2[nH]1`, the “activity, negative = cytotoxic” value is -12.7% (inactive).
Regarding `CC(Cc1ccc(O)cc1)NCC(O)c1cc(O)cc(O)c1` (stereo not given), the “activity, negative = cytotoxic” value is 12% (inactive).
Turning to `NC1CCC(CC2CCC(N)CC2)CC1` (stereo not given), the “activity, negative = cytotoxic” value was -2.5% (inactive).
For the compound `O.O.O.O.O.O.O.O=S(=O)([O-])[O-].[Co+2]`, the “activity, negative = cytotoxic” value is -1.56% [at 78.8 µM] (inactive).
As to `CC(C)c1c(CN(C)C(C)Cc2ccccc2)n(C)n(-c2ccccc2)c1=O` (stereo not given), the “activity, negative = cytotoxic” value was -17.5% (inactive).
Still for that read-out and setting: then `CC1=C2C[C@H]3[C@@H](CC=C4C[C@@H](O)CC[C@@]43C)[C@@H]2CC[C@]12O[C@@H]1C[C@H](C)CN[C@H]1[C@H]2C`, with -7.73% (inactive).
Regarding `[C-]1=CC=CC1.[Cl][Zr+2][Cl].c1cc[cH-]c1`, the “activity, negative = cytotoxic” value is 4.22% [at 78.8 µM] (inactive).
In the case of `CCCCn1cc[n+](C)c1` (tested in a mixture with another compound), the “activity, negative = cytotoxic” value was 12.9% (inactive).
On the same count and under the same terms, then `CC(C)C(Br)C(=O)NC(N)=O` (stereo not given), with 16.2% (inactive).
Same read-out and setting: next, `CCC(C)Br` (stereo not given): 1.66% [at 78.8 µM] (inactive); `[O]=[Cr][O][Cr]=[O]`: 5.92% [at 78.8 µM] (inactive); `c1ccc(Nc2ccc(Nc3ccccc3)cc2)cc1`: -5.15% (inactive).
Same read-out and setting: next, `CNC(=O)/C=C(\C)OP(=O)(OC)OC`: 6.84% (inactive).
In the case of `O=[N+]([O-])c1cc(C(F)(F)F)c(Cl)c([N+](=O)[O-])c1Nc1ncc(C(F)(F)F)cc1Cl`, the Potency was 11 µM (active).
In the case of `O=[N+]([O-])[O-].[Tl+]`, the “activity, negative = cytotoxic” value was 12.8% [at 78.8 µM] (inactive).
As for `Fc1ccc(C(OCCN2CCN(CCCc3ccccc3)CC2)c2ccc(F)cc2)cc1`, the Potency is 23.9 µM (active).
Take `CCOP(=O)(OCC)Oc1nc(Cl)c(Cl)cc1Cl`: the “activity, negative = cytotoxic” value is 0.677% (inactive).
In the case of `CC(C)=CCN1CC[C@@]2(C)c3cc(O)ccc3C[C@@H]1[C@@H]2C`, the “activity, negative = cytotoxic” value is -1.24% (inactive).
Take `CSC(=O)c1c(C(F)F)nc(C(F)(F)F)c(C(=O)SC)c1CC(C)C`: the “activity, negative = cytotoxic” value was -13.4% (inactive).
For the compound `CC(Cc1ccc2c(c1)OCO2)NO` (stereo not given), the “activity, negative = cytotoxic” value was -9.52% [at 78.8 µM] (inactive).
On to `CC(=O)[O-].CC(=O)[O-].CC(=O)[O-].[Sb+3]`, for which the activity, negative = cytotoxic is -2.51% [at 6.95 µM] (inactive).
Take `CN(C)C(=S)SSC(=S)N(C)C`: the Potency was 0.674 µM (active).
Take `CC(=O)[O-].CC(=O)[O-].CC(=O)[O-].[Cr+3]`: the “activity, negative = cytotoxic” value was 0.369% (inactive).
On to `Brc1cccc(-c2ccccc2)c1`, for which the “activity, negative = cytotoxic” value is -29.2% [at 78.8 µM] (inactive).
`CCN(CC)CCN1C(=O)CN=C(c2ccccc2F)c2cc(Cl)ccc21`: the “activity, negative = cytotoxic” value was 9.74% (inactive).
`CCCCc1ccccc1`: the “activity, negative = cytotoxic” value was 11% (inactive).
`ClC1=C(Cl)[C@]2(Cl)[C@@H]3[C@H]4C[C@H]([C@@H]5O[C@H]45)[C@@H]3[C@@]1(Cl)C2(Cl)Cl`: the “activity, negative = cytotoxic” value was -11.5% (inactive).
The same measure, in the same setting: next, `O=[N+]([O-])C(Br)Br`: -13.3% (inactive).

The record behind these values is PubChem BioAssay (Tox21).
